Compounds with a hit are over-represented: about 5% of the library has one in this group of screens.
Vaccinia mCherry: inhibitors of vaccinia virus infection (mCherry reporter signal). AID 720579. Vaccinia virus mCherry reporter infection, fluorescence. 310,000 tested, 0.63% active. Potency, µM (top dose mostly 36.5 µM), without a hit: at the top dose activity change, negative = inhibition, usual class: inhibitors; calls by dose curve; tested in A549 cells; note: potency is the fitted concentration of half-maximal effect; nearly all actives have a fitted effect of over 35% in size
HCMV inh: human cytomegalovirus inhibition. HFF cells, HCMV-luciferase reporter, 72 h; stronger effect = lower value. AID 1259415. activity change, negative = inhibition, % at 57.5 µM. 410,000 tested, 4.5% active; in the data active = activity change below about -60%; inconclusive = no clear call, values can overlap the other calls; inactive = above about -39%
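Human foreskin fibroblasts infected with luciferase-reporter HCMV at MOI 1 PFU/cell, compounds at two doses. Luciferase measured 72 h post infection; normalized to buffer-only basal and Salinomycin (10uM) controls.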
Vaccinia Venus: vaccinia inhibition (Venus reporter) | Vaccinia virus Venus reporter expression, fluorescence | Potency, µM (titrated, usually from 36.5 µM), for the others: at the highest dose activity change, negative = inhibition, usual class: inhibitors | AID 720580 | 330,000 tested, 0.46% active; calls by dose curve; tested in A549 cells; note: potency is the fitted concentration of half-maximal effect; nearly all actives have a fitted effect of over 30% in size
LmPK inh: blocks Leishmania mexicana pyruvate kinase activity; Q27686; purified LmPK, Kinase-Glo ATP luminescence, 1 h; Potency, µM (highest dose often 57.5 µM), for the others: at the top dose activity change, negative = inhibition, usual class: inhibitors; 290,000 tested, 0.37% active; AID 1721; note: potency is the fitted concentration of half-maximal effect
Target sequence (Q27686 whole entry, looked up): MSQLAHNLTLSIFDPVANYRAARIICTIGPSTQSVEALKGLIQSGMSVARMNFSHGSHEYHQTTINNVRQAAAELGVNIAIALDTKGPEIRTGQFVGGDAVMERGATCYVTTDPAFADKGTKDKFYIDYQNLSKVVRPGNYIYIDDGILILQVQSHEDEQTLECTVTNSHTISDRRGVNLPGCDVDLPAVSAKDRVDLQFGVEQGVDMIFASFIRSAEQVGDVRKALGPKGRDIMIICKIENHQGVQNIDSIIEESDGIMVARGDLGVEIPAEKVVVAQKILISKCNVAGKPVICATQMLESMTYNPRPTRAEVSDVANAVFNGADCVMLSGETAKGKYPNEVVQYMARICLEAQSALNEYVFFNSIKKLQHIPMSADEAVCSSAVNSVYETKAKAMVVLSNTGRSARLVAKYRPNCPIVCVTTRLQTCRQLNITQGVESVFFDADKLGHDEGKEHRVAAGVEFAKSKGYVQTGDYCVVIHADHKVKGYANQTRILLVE
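Kinase-Glo luminescence read after 1 h RT reaction of 0.1 nM LmPK with 0.5 mM PEP and 0.1 mM ADP. Activity scaled between uninhibited and enzyme-free controls.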
Tb PYK inh: inhibitors of Trypanosoma brucei pyruvate kinase; TbPYK enzyme, Kinase-Glo Plus ATP luminescence, 45 min; Q57TT1; AID 624173; 410,000 tested, 0.12% active; Potency, µM (top dose mostly 76.8 µM), without a hit: at the top dose activity, negative = inhibition, usual class: inhibitors; note: potency is the fitted concentration of half-maximal effect; nearly all actives have a fitted effect of over 50% in size
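Screened from lowest to highest concentration, compounds were pinned into TbPYK/substrate mixtures, and ADP (130 uM final) was added. Plates sat at room temperature for 45 min prior to Kinase-Glo Plus detection by luminescence.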
* = called active by the depositor; [ ] = another dose, or the depositor's remark. Unless noted, calls come from the whole dose curve; as a rule, active = well fitted curve in the direction sought with a large enough effect; inconclusive = small, poorly fitted or top-dose-only effect, or another doubt; inactive = no such curve, though single readings can be large; an effect the other way counts as inactive or inconclusive. % is set by controls: 0 for no effect and ±100 for the full control effect.

`CCCCn1c(=N)n(CC(=O)c2ccc([N+](=O)[O-])cc2)c2ccccc21` gave HCMV inh -104* and LmPK inh 2%.
`C[C@H](CO)N1C[C@H](C)[C@@H](CN(C)C(=O)c2ccccc2)OCc2cnnn2CCCC1=O` gave Vaccinia mCherry inactive, HCMV inh -23, Vaccinia Venus -7% and Tb PYK inh -1%.
COc1ccccc1-c1cc2c(Nc3ccc4c(c3)OCCO4)nccc2n1C was read as HCMV inh -70*.
`N#Cc1ccc(OCC(=O)Nc2ccncc2)cc1` gave Vaccinia mCherry -20%, HCMV inh -16, Vaccinia Venus -20%, LmPK inh 1% and Tb PYK inh 1%.
Screening O=C(CN1C(=O)/C(=C\C=C\c2ccccc2)SC1=S)Nc1ccc(F)cc1 returned Vaccinia mCherry -3%, HCMV inh -30, Vaccinia Venus 6%, LmPK inh 2% and Tb PYK inh 0%.
For CCc1cccc(CC)c1NC(=O)CSc1nc2ccc(N3C(=O)C4C(C3=O)[C@H]3C=C[C@@H]4C3)cc2s1 (stereo not given in full) the results were Vaccinia mCherry inconclusive, HCMV inh -72*, Vaccinia Venus inconclusive, LmPK inh 3% and Tb PYK inh -12%.
`Cc1c(NC(=O)CSc2nnc3c4ccccc4n(CCc4ccccc4)c3n2)c(=O)n(-c2ccccc2)n1C` gave HCMV inh -85*, Vaccinia Venus inconclusive, LmPK inh -1% and Tb PYK inh -4%.
`Cc1ccc(N2C(=O)NC(=O)/C(=C/c3cnc(-c4ccccc4)nc3)C2=O)cc1C` gave Vaccinia mCherry -19%, HCMV inh 57, Vaccinia Venus -5%, LmPK inh 4% and Tb PYK inh 16%.
`CCN(c1ccccc1)S(=O)(=O)c1cc(C(=O)Nc2ccc(Br)cc2)ccc1F` gave Vaccinia mCherry 14µM*, HCMV inh -89*, Vaccinia Venus 13µM*, LmPK inh 4% and Tb PYK inh -6%.
For CCOCCCNC(=O)c1ccc2c(c1)ncn2-c1ccc(C)cc1C the results were Vaccinia mCherry -3%, HCMV inh -29, Vaccinia Venus -15%, LmPK inh 7% and Tb PYK inh -10%.
Screening COc1cc2c(NC3CCN(C)CC3)nc(N3CCCCC3)nc2cc1OCCOCCN1CCCC1 returned Vaccinia mCherry inconclusive and Vaccinia Venus 10µM*.
`O=C(N/N=C/c1c(O)ccc2ccccc12)c1ccc[n+](CCO)c1` gave Vaccinia mCherry -27%, HCMV inh -10, Vaccinia Venus 8%, LmPK inh -5% and Tb PYK inh 2%.
`COc1ccc(C(=O)N/N=C/c2ccccc2OC(=O)c2ccccc2)cc1` gave Vaccinia mCherry 2µM*, HCMV inh -97*, Vaccinia Venus inconclusive, LmPK inh 2% and Tb PYK inh -9%.
Screening CCOC(=O)N/N=C/c1c(C)nn(-c2ccccc2Cl)c1Cl returned Vaccinia mCherry -9%, HCMV inh 37, Vaccinia Venus -7%, LmPK inh -14% and Tb PYK inh -1%.
For CCc1c(C(=O)Nc2ccccc2C(N)=O)csc1C the results were HCMV inh 66, LmPK inh -6% and Tb PYK inh -5%.
CC(C)(C)c1ccc(Oc2ccc(NC(=O)c3ccco3)cn2)cc1 was read as HCMV inh -103*, LmPK inh 4% and Tb PYK inh 1%.
CCN(CC)CC(=O)Nc1sc2c(c1C(=O)c1ccccc1OC)CCC2 was read as Vaccinia mCherry -19%, HCMV inh -13, Vaccinia Venus -30%, LmPK inh 6% and Tb PYK inh -7%.
CC(Sc1nc(C(C)(C)C)cc(-c2ccccc2)c1C#N)C(=O)Nc1ccccc1 (stereo not given) was read as Vaccinia mCherry -23%, HCMV inh -64*, Vaccinia Venus -18%, LmPK inh 1% and Tb PYK inh -25%.
CCOc1ccccc1-n1c(O)c(C=Nc2ccc(N(CC)CC)cc2)c(=O)[nH]c1=O was read as HCMV inh -87*, Vaccinia Venus -25%, LmPK inh 6% and Tb PYK inh -9%.
COc1ccc(CCn2c(=N)c(C(=O)NCC3CCCO3)cc3c(=O)n4ccccc4nc32)cc1OC (stereo not given) was read as HCMV inh -110*, LmPK inh 9% and Tb PYK inh -8%.
`COc1ccc(N(C(=O)c2ccc(Cl)cc2)C2=CC3CCC(C2)N3C)cc1` (stereo not given) gave HCMV inh -18, Vaccinia Venus 5%, LmPK inh 0% and Tb PYK inh 0%.
Screening COc1ccc2c3c([nH]c2c1)[C@H](CO)N(C(=O)C1CCCC1)CC31CCN(C(=O)c2ccncc2)CC1 returned HCMV inh -18.
For CN=C(c1ccco1)n1c(=S)nc(-c2ccco2)n(C)c1=S the results were Vaccinia mCherry inconclusive, HCMV inh 73, Vaccinia Venus 13µM*, LmPK inh 2% and Tb PYK inh -9%.
For Cc1ccccc1CN1C(=O)c2ccccc2S1(=O)=O the results were Vaccinia mCherry -18%, HCMV inh inconclusive, Vaccinia Venus -1%, LmPK inh -1% and Tb PYK inh 0%.
CCOC(=O)c1c(NC(=O)CS(=O)(=O)c2cn(CC)c3ccccc23)sc2c1CCCCC2 was read as Vaccinia mCherry 0%, HCMV inh -71*, Vaccinia Venus -4%, LmPK inh 1% and Tb PYK inh 1%.
For Cc1cccc(NC(=O)NC2CC(=O)N(c3ccc4c(c3)OCCO4)C2)n1 (stereo not given) the results were Vaccinia mCherry -4%, HCMV inh 0, Vaccinia Venus -15%, LmPK inh 5% and Tb PYK inh 2%.
For O=C1C2C3C=CC(O3)C2C(=O)N1N=Cc1ccc2c(c1)OCO2 (stereo not given) the results were Vaccinia mCherry 0%, HCMV inh 7, Vaccinia Venus -4% and Tb PYK inh -13%.
`CC(=NNC(=S)N1CCCC1)c1ccccn1` gave Vaccinia mCherry inconclusive, HCMV inh -99*, Vaccinia Venus inconclusive and Tb PYK inh -21%.
Screening N#C/C(=C\c1ccc(Sc2nc3ccccc3[nH]2)o1)c1ccccc1 returned HCMV inh -96*, Vaccinia Venus inconclusive, LmPK inh 9% and Tb PYK inh 4%.
`Cc1ccc(Sc2c(C=O)c3ccccc3n2C)cc1` gave HCMV inh -91*, Vaccinia Venus inconclusive, LmPK inh 8% and Tb PYK inh 6%.
`NC(=O)C1CCN(C(=O)C2(NC(=O)Nc3cccc(F)c3)CCCCC2)CC1` gave Vaccinia mCherry -2%, HCMV inh 3, Vaccinia Venus -6%, LmPK inh 1% and Tb PYK inh 5%.

Screening data as filed in PubChem BioAssay.
